What was measured:
Conditions in all cases: concentration: 1 μM, replicates: in singlicate; n = 1
MYLK = system: MYLK
MYO3A = system: MYO3A
MYO3B = system: MYO3B
NDR1 = system: T1, NDR1
T1 construct: gene STK38

NDR2 = system: NDR2
NEK10 = system: NEK10
NEK11 = system: NEK11
NEK1 = system: NEK1
NEK2 = system: NEK2
NEK3 = system: NEK3
NEK4 = system: NEK4
NEK5 = system: NEK5
NEK6 = system: NEK6
NEK7 = system: NEK7
NEK9 = system: NEK9
NIK = system: T2, NIK
T2 construct: gene MAP3K14

NIM1 = system: T3, NIM1
T3 construct: gene MGC42105

NLK = system: NLK
OSR1 = system: T4, OSR1
T4 construct: gene OXSR1

PAK1 = system: PAK1
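Note: KINOMEscan kinase panel screen.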

Structure (SMILES) | %Inh (MYLK) [%] | %Inh (MYO3A) [%] | %Inh (MYO3B) [%] | %Inh (NDR1) [%] | %Inh (NDR2) [%] | %Inh (NEK10) [%] | %Inh (NEK11) [%] | %Inh (NEK1) [%] | %Inh (NEK2) [%] | %Inh (NEK3) [%] | %Inh (NEK4) [%] | %Inh (NEK5) [%] | %Inh (NEK6) [%] | %Inh (NEK7) [%] | %Inh (NEK9) [%] | %Inh (NIK) [%] | %Inh (NIM1) [%] | %Inh (NLK) [%] | %Inh (OSR1) [%] | %Inh (PAK1) [%]
Nc1ncnc2c1ncn2-c1ccc(Cl)cc1 [AH2635] | 0 | 49 | 0 | 0 | 31 | 27 | 0 | 0 | 0 | 0 | 0 | 12 | 0 | 0 | 0 | 89 | 27 | 0 | 0 | 4
CCC(=O)c1c(-c2ccccc2)c2cc(Cl)ccc2c(=O)n1Cc1cc(C(=O)NC2CC2)n(C)n1 | 0 | 4 | 0 | 0 | 0 | 0 | 0 | 10 | 0 | 13 | 16 | 0 | 8 | 0 | 0 | 0 | 1 | 0 | 0 | 20
Cl.c1ccc(Cn2cnc3cc(Nc4ncnc5ccccc45)ccc32)cc1 [GW272142] | 1 | 10 | 0 | 9 | 4 | 15 | 0 | 0 | 0 | 0 | 0 | 16 | 0 | 0 | 7 | 14 | 0 | 0 | 26 | 0
COc1cc(Nc2nccc(N3CCC(NC(=O)C(C)c4ccc(Cl)cc4)C3)n2)cc(OC)c1OC (stereo not drawn) [GSK1379757] | 8 | 20 | 0 | 26 | 0 | 0 | 12 | 8 | 0 | 19 | 0 | 95.5 | 0 | 0 | 19 | 0 | 0 | 0 | 0 | 10
Cc1cc(Nc2nc(-c3cccc(C)n3)nc3ccccc23)ccn1 [GW872411] | 0 | 0 | 0 | 31 | 22 | 6 | 0 | 0 | 0 | 14 | 0 | 6 | 0 | 0 | 0 | 16 | 0 | 0 | 0 | 0
COc1ccc(Nc2nccc(N3CCC(NS(=O)(=O)c4ccc(NC(C)=O)cc4)C3)n2)cc1 (stereo not drawn) [GSK1379729] | 15 | 8 | 2 | 10 | 0 | 0 | 1 | 0 | 8 | 7 | 3 | 33 | 11 | 3 | 5 | 17 | 11 | 13 | 20 | 6
Cc1c(Cn2c(C)nn3c(=O)cc(N4CCO[C@H](C)C4)nc23)cccc1C(F)(F)F [GSK2373690] | 12 | 0 | 0 | 6 | 0 | 6 | 0 | 0 | 24 | 2 | 31 | 0 | 1 | 0 | 0 | 2 | 0 | 27 | 22 | 0
Cc1nnc(-c2ccc3ncn(-c4ccc(S(C)=O)cc4)c3c2)o1 (stereo not drawn) | 0 | 2 | 48 | 21 | 0 | 2 | 0 | 5 | 0 | 0 | 0 | 0 | 17 | 2 | 13 | 3 | 0 | 0 | 0 | 8
Cc1nn2c(=O)cc(N3CCOCC3)nc2n1Cc1cccc(Cl)c1Cl [GSK2342769] | 16 | 0 | 0 | 0 | 0 | 0 | 0 | 0 | 2 | 0 | 9 | 0 | 0 | 0 | 0 | 0 | 12 | 0 | 8 | 9
Nc1ncnc2c1ncn2-c1cccc(F)c1 [SKF-97560] | 38 | 0 | 0 | 15 | 17 | 53 | 38 | 0 | 0 | 25 | 21 | 25 | 0 | 0 | 0 | 18 | 48 | 0 | 28 | 5
COc1cccc(C2=C(N(C)c3ccccc3)C(=O)NC2=O)c1 [SB-334865] | 1 | 22 | 0 | 16 | 0 | 22 | 0 | 0 | 0 | 26 | 0 | 0 | 0 | 0 | 0 | 100 | 21 | 29 | 0 | 1
COc1cc(Nc2nccc(N3CCC(NC(=O)C4COc5ccccc5O4)C3)n2)cc(OC)c1OC (stereo not drawn) [GSK1379761] | 13 | 46 | 0 | 27 | 40 | 0 | 64 | 39 | 11 | 42 | 7 | 97.3 | 21 | 49 | 37 | 42 | 28 | 5 | 2 | 0
COc1ccc(-n2cnc3c(N)ncnc32)cc1 [SKF-97236] | 0 | 4 | 0 | 3 | 0 | 40 | 3 | 0 | 0 | 0 | 0 | 0 | 5 | 0 | 17 | 0 | 12 | 0 | 14 | 0
COc1ccc(-c2cc3c(C)nc(N)nc3n([C@H]3CC[C@H](OCCO)CC3)c2=O)cn1 | 0 | 0 | 25 | 11 | 0 | 22 | 0 | 0 | 0 | 19 | 0 | 0 | 22 | 0 | 0 | 0 | 21 | 0 | 0 | 0
COc1cc2ncn(-c3cc(OCCCc4ccccc4)c(C(N)=O)s3)c2cc1OC [GSK205189] | 23 | 3 | 0 | 0 | 0 | 0 | 0 | 0 | 36 | 0 | 0 | 0 | 0 | 0 | 6 | 0 | 0 | 0 | 2 | 36
COc1cc2ncn(-c3cc(OCc4ccncc4)c(C(N)=O)s3)c2cc1OC [GSK336313] | 44 | 10 | 0 | 0 | 0 | 0 | 0 | 31 | 10 | 0 | 0 | 23 | 0 | 0 | 15 | 0 | 0 | 11 | 31 | 16
CCS(=O)(=O)c1ccc(OC)c(Nc2ncc(-c3ccc(F)cc3)o2)c1.Cl [GW591947] | 0 | 6 | 0 | 10 | 0 | 9 | 0 | 0 | 0 | 0 | 0 | 9 | 0 | 0 | 11 | 0 | 5 | 22 | 4 | 0
Cc1cccc(-c2nc(Nc3ccc4c(cnn4C)c3)c3ccccc3n2)n1 [GW876731] | 0 | 0 | 0 | 17 | 68 | 0 | 46 | 0 | 14 | 0 | 0 | 49 | 12 | 2 | 5 | 11 | 16 | 25 | 0 | 6
COc1cc2ncn(-c3cc(OCc4ccncc4Br)c(C(N)=O)s3)c2cc1OC [GW854278] | 72 | 0 | 9 | 0 | 17 | 0 | 0 | 0 | 33 | 29 | 0 | 2 | 0 | 0 | 0 | 25 | 10 | 0 | 0 | 1
COc1cc(OC)cc(-c2cc3cnc(N)nc3nc2NC(=O)NC(C)(C)C)c1 | 7 | 0 | 0 | 0 | 0 | 0 | 0 | 0 | 3 | 33 | 0 | 0 | 0 | 1 | 0 | 1 | 0 | 0 | 0 | 0
O=c1cc(N2CCOCC2)nc2n(Cc3ccc(F)c(Cl)c3)ccn12 [GSK2297099] | 9 | 8 | 0 | 9 | 0 | 0 | 0 | 0 | 0 | 13 | 0 | 9 | 0 | 61 | 64 | 0 | 17 | 14 | 6 | 5
